Reference: PubChem BioAssay (NCI)
About 83,000 compounds went through this panel and 20% of them were active in at least one assay; those are over-represented in the sample as a whole.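 Step 1: grow cells in 96-well plates. Step 2: add test compound at a single concentration. Step 3: incubate 48 h. Step 4: record percent growth.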 Unmarked numbers belong to inactive results. Calls of active or inactive are those of the source. Rule for the calls: active = growth percent below 10; inactive = the rest.

tested on: HL-60(TB) leukemia; assay: NCI-60 one-dose screen, 48 h (100 = growth as untreated, 0 = no growth, -100 = all killed); settings: 10 µM unless noted

SMILES | growth
Cc1csc(Nc2nc(-c3ccccn3)nc(C(Cl)(Cl)Cl)n2)n1 | 77.4%
CCN(CC)c1ccc(/C=N/NC(=O)C[N+](C)(C)C)cc1 | 35.5%
COc1ccc(-c2nc3sccn3c2-c2nc3c([nH]2)C(=O)c2ccccc2C3=O)cc1 | 94%
COC(=O)c1ccccc1N(C)C | 87.6%
S=c1sc2c(Cl)nc(-c3cccnc3)nc2n1-c1ccccc1 | -52.5% (active)
Nc1ncnc2c1c(-c1ccc(Oc3ccccc3)cc1)nn2C[C@H]1SSC[C@H]1O | -31.9% (active)
CN1C(=O)/C(=C/c2ccc(C(=O)Nc3ncc(Cc4cccc(Cl)c4)s3)cc2)SC1=S | 88.2%
CCOC(=O)c1c(C)cc(=O)oc1C | 105%
O=C(Nc1cc(Cl)ccc1O)c1cccc(Nc2ccnc(C(F)(F)F)c2)c1 | -18% (active)
CC(C)(C)c1ccc(S(=O)(=O)Oc2ccc(-c3sc4cc(OS(=O)(=O)c5ccc(C(C)(C)C)cc5)ccc4c3C(=O)c3ccc(OCCN4CCCCC4)cc3)cc2)cc1 | 95.3%
O=C(Nc1cccc([N+](=O)[O-])c1)c1cccc(C(=O)Nc2cccc([N+](=O)[O-])c2)c1 | 81%
Nc1ccccc1NC(=O)CCCCCCC(=O)Nc1ccc2c(c1)/C(=C/c1ccc[nH]1)C(=O)N2 | -10.2% (active)
c1ccc2c(c1)nc(CN1CCOCC1)n1cc(N3CCCC3)nc21 | 83.4%
C#CCOc1ccc2ncnc(Nc3cccc(CNC(=O)C=C)c3)c2c1 | 97.4% [8.25 µM]
C1Cc2onc(-c3noc4c3CCC4)c2C1 | 103%
O=C1N=c2ccccc2=C1c1sc(=S)n(C2CC(=O)N(c3ccc(Cl)cc3)C2=O)c1O (stereo not given) | 101%
C=C1N(C)c2ccc(Cl)cc2C1(C)C | 6.42% (active)
Cc1nc2ccc(CN(C)c3ccc(C(=O)N[C@@H](CCC(=O)O)C(=O)O)s3)cc2c(=O)[nH]1 | 27.9%
O=C1/C(=C/c2c[nH]c(=O)[nH]c2=O)SC(=S)N1Cc1ccccc1 | 99.3%
COc1ccc2nc3cc([N+](=O)[O-])ccc3c(NNc3ccccc3)c2c1 | 121%
CCC1C(=O)COC1=O (stereo not given) | 96.9%
COc1cccc(-c2nc3sccn3c2-c2ccnc(NCCNC(=O)c3ccccc3)n2)c1 | 94.2%
Oc1ccccc1-c1nnco1 | 96%
CCCCCCNC(=O)Oc1ccc(/C(=C(/CC)Cc2ccccc2)c2ccc(OCCCN(C)C)cc2)cc1 | 64.2%
O=C(/C(Br)=C/c1ccccc1)c1ccccc1 | -2.59% (active)
